From PubChem
IDE exosite FP – displaces the probe from the exo-site of human IDE; hit rate 6.3% among 17,000; z-score at 20 µM; P14735; purified IDE, FL-6b probe fluorescence polarization; active compounds read low;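 active means z-score of -3 or lower, meaning strong loss of probe binding signal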;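 further: His-tagged human IDE residues 42-1019 made in E. coli with 30 nM FL-6b probe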
Starred values were filed as active, the others as inactive; ! = not confirmed by another sample. The full list was thinned out, with hits kept by preference.

CCC(=O)N1CC2(C1)[C@@H](c1ccc(-c3cccc(C)c3)cc1)[C@H](CO)N2S(C)(=O)=O was read as IDE exosite FP -0.92.
For CCS(=O)(=O)N[C@H]1CC[C@H](CC(=O)NCc2ccc(Cl)cc2)O[C@H]1CO the results were IDE exosite FP 3.5.
For CC(C)CC#Cc1ccc([C@@H]2[C@H](CO)N3C(=O)CN(C(=O)Nc4ccc(F)cc4)C[C@@H]23)cc1 the results were IDE exosite FP 4.
`COCC#Cc1ccc([C@@H]2[C@H](CO)N3CCCCN(C(=O)NC4CCCC4)C[C@@H]23)cc1` gave IDE exosite FP -1.1.
Screening Cc1ccc(-c2ccc([C@@H]3[C@H]4CN(C(=O)CN5CCOCC5)CC(=O)N4[C@H]3CO)cc2)cc1 returned IDE exosite FP -2.1.
`COc1ccc(-c2ccc([C@@H]3[C@@H](C#N)N(C(=O)NC(C)C)[C@H]3CO)cc2)cc1` gave IDE exosite FP 0.76.
Screening CN(C)C(=O)c1cccc(-c2ccc(C3[C@H]4CNC[C@@H]3N4Cc3nccs3)cc2)c1 (stereo partly drawn) returned IDE exosite FP 0.43.
For COCC(=O)N1CCCCN2[C@@H](CO)[C@H](c3ccc(C#Cc4ccccc4)cc3)[C@@H]2C1 the results were IDE exosite FP -11*.
O=C(NC1Cc2ccccc2C1)[C@H]1[C@H](CO)[C@H]2Cn3c(cccc3=O)[C@H]2N1C(=O)c1cnccn1 was read as IDE exosite FP 0.84.
`CN(C)CC(=O)N1[C@H](C#N)[C@@H](c2ccc(-c3ccccc3F)cc2)[C@H]1CO` gave IDE exosite FP 0.21.
For CCC(=O)N1[C@H](CNC(=O)CN(C)C)[C@H](c2ccc(C3=CCCC3)cc2)[C@@H]1CO the results were IDE exosite FP 3.1.
`COc1ccccc1CNC(=O)C[C@H]1C[C@@H]2c3cc(NC(=O)C4CCC4)ccc3O[C@@H]2[C@H](CO)O1` gave IDE exosite FP -0.42.
`Cc1ccc(-c2ccc([C@H]3[C@@H](CO)N4C(=O)CN(C(=O)CN5CCOCC5)C[C@@H]34)cc2)cc1` gave IDE exosite FP -0.81.
CC(C)NC(=O)N1CCCCN2[C@H](CO)[C@@H](c3ccc(Br)cc3)[C@@H]2C1 was read as IDE exosite FP 1.7.
For Cc1ccc(S(=O)(=O)N2C[C@@H](O)COC[C@@H]3O[C@H](CC(=O)NCc4ccc5c(c4)OCO5)CC[C@H]32)cc1 the results were IDE exosite FP -0.42.
Screening O=C(C[C@H]1C[C@@H]2c3cc(NC(=O)C4CCOCC4)ccc3O[C@@H]2[C@H](CO)O1)NCc1cccnc1 returned IDE exosite FP 1.2.
Cn1cnc(S(=O)(=O)N2CCCCN3[C@H](CO)[C@H](c4ccc(-c5ccc(F)cc5)cc4)[C@@H]3C2)c1 was read as IDE exosite FP 3.9.
For N#C[C@H]1[C@H](c2ccc(C3=CCCC3)cc2)[C@H](CO)N1C(=O)C1CC1 the results were IDE exosite FP 0.53.
Screening O=C(Nc1ccccc1F)N1[C@@H]2CNC[C@H]1C2c1ccc(-c2cccnc2)cc1 (stereo partly drawn) returned IDE exosite FP -3.3*!.
Screening O=C(c1ccc2c(c1)OCO2)N1C[C@@H]2[C@H](c3ccccc31)[C@@H](CO)N2C(=O)CC1CC1 returned IDE exosite FP 2.5.
Screening O=C(CC1CC1)N1CC2(C1)[C@H](c1ccccc1)[C@H](CO)N2S(=O)(=O)Cc1ccccc1 returned IDE exosite FP 0.082.
Screening COCC(=O)N1CCCCN2[C@H](C1)[C@H](c1ccc(C#Cc3ccccc3)cc1)[C@@H]2CO returned IDE exosite FP -10*.
For O=C(NC1CCCC1)N1CC(=O)N2[C@H](CO)[C@@H](c3ccc(-c4cccnc4)cc3)[C@@H]2C1 the results were IDE exosite FP -12*.
Screening COc1ccccc1NC(=O)N1CC(=O)N2[C@H](C1)[C@H](c1ccc(-c3ccc(F)cc3)cc1)[C@@H]2CO returned IDE exosite FP 2.2.
Screening C/C=C/c1ccc([C@H]2[C@H](CO)N3C(=O)CN(C(=O)NC4CCCCC4)C[C@@H]23)cc1 returned IDE exosite FP -0.68.
For COc1ccc2c3c([nH]c2c1)[C@@H](CO)N(C(=O)Nc1ccc(F)cc1)CC31CN(Cc2cc(-c3ccccc3)on2)C1 the results were IDE exosite FP 0.38.
Screening O=C(NC1CCCCC1)N1CC(=O)N2[C@@H](CO)[C@H](c3ccc(-c4ccccc4)cc3)[C@@H]2C1 returned IDE exosite FP -0.88.
Screening COc1ccccc1CN1C[C@@H]2N[C@H](C1)C2c1ccc(-c2ccc(C(=O)N(C)C)cc2)cc1 (stereo partly drawn) returned IDE exosite FP -0.092.
CC(C)NC(=O)N1[C@@H]2CNC[C@H]1C2c1ccc(-c2cccc(C#N)c2)cc1 (stereo partly drawn) was read as IDE exosite FP 3.9.
`CCC(=O)N1[C@H](CNC(C)=O)[C@H](c2ccc(-c3ccc(F)cc3)cc2)[C@@H]1CO` gave IDE exosite FP 0.7.
Screening COc1ccccc1-c1cnc2c(c1)C(=O)N([C@@H](C)CO)C[C@H](C)[C@H](CN(C)C(=O)CC1CC1)O2 returned IDE exosite FP 0.28.
For CCC(=O)N1CC(=O)N2[C@H](CO)[C@@H](c3ccc(C#Cc4cccc(F)c4)cc3)[C@H]2C1 the results were IDE exosite FP 2.6.
`O=S(=O)(Cc1ccccc1)N1CCCCN2[C@H](CO)[C@H](c3ccc(-c4cccnc4)cc3)[C@H]2C1` gave IDE exosite FP 2.6.
CNC[C@@H]1OCCCC[C@@H](C)Oc2ccc(NS(=O)(=O)c3ccc(F)cc3)cc2C(=O)N([C@@H](C)CO)C[C@@H]1C was read as IDE exosite FP 0.35.
For O=C(c1cnccn1)N1CC(=O)N2[C@H](C1)[C@@H](c1ccc(-c3ccc(F)cc3)cc1)[C@@H]2CO the results were IDE exosite FP 4.4.
`CCC(=O)N1CCCCN2[C@@H](CO)[C@H](c3ccc(-c4ccc(F)cc4)cc3)[C@@H]2C1` gave IDE exosite FP 2.7.
`C[C@@H]1CN([C@@H](C)CO)C(=O)c2cc(/C=C/c3ccccc3)cnc2O[C@@H]1CN(C)S(=O)(=O)c1ccccc1F` gave IDE exosite FP -4*.
`C[C@H]1CN([C@@H](C)CO)C(=O)c2cc(C3=CCCCC3)cnc2O[C@@H]1CN(C)S(=O)(=O)c1cn(C)cn1` gave IDE exosite FP -0.53.
`CCCC#Cc1ccc([C@@H]2[C@@H](CO)N3C(=O)CN(C(=O)Nc4ccccc4F)C[C@H]23)cc1` gave IDE exosite FP 2.3.
For N#C[C@H]1[C@H](c2ccc(C#Cc3ccccc3F)cc2)[C@@H](CO)N1C(=O)C1CCOCC1 the results were IDE exosite FP -5.9*.
O=C(Nc1cccc(F)c1)N1[C@@H]2CNC[C@H]1C2c1ccc(-c2cncnc2)cc1 (stereo partly drawn) was read as IDE exosite FP -2.7.
`COc1cccc(C#Cc2ccc([C@@H]3[C@@H](CO)N4C(=O)CN(C(=O)c5ccccc5)C[C@@H]34)cc2)c1` gave IDE exosite FP -2.8.
CN1CCCCN2[C@H](C1)[C@H](c1ccc(C#CC3(O)CCCC3)cc1)[C@@H]2CO was read as IDE exosite FP 2.8.
For O=C(C[C@@H]1C[C@@H]2c3cc(NC(=O)CC4CC4)ccc3O[C@@H]2[C@H](CO)O1)NCC1CC1 the results were IDE exosite FP -0.63.
Screening OC[C@@H]1[C@H](c2ccc(/C=C/c3ccccc3)cc2)[C@H]2CN(Cc3cncnc3)CCCCN12 returned IDE exosite FP -4.4*.
Screening O=S(=O)(Cc1ccccc1)N1CCCCN2[C@H](CO)[C@@H](c3ccc(C#Cc4ccccc4)cc3)[C@@H]2C1 returned IDE exosite FP -0.14.
OC[C@@H]1[C@@H](c2ccc(C#Cc3ccccc3F)cc2)[C@H]2CN(Cc3cncnc3)CCCCN12 was read as IDE exosite FP -1.6.
`O=C(Nc1cc(F)ccc1F)N1CC(=O)N2[C@H](CO)[C@H](c3ccc(-c4cccnc4)cc3)[C@H]2C1` gave IDE exosite FP -4.5*.
